This passage reports potency estimated from few doses results from paper PMC11062922 (Nature Chemical Biology, 2023).

Read-outs that look alike come from different tables or passages of the source.

The subject of assay [1] is AAK1. Also noted: species or system human, MV4-11 + K-562 + COLO205 + SK-N-BE2 + OVCAR-8. Particulars: read-out: apparent Kd, n = 1.
Assay [2] relates to BMP2K. Details: species or system human, MV4-11 + K-562 + COLO205 + SK-N-BE2 + OVCAR-8. To be noted: read-out: apparent Kd, compound concentrations: 100 nM and 1000 nM (sheet 'Samples'), n = 1.
The test system of assay [3] is CLK1. Details: species or system human, MV4-11 + K-562 + COLO205 + SK-N-BE2 + OVCAR-8. Particulars: read-out: apparent Kd, compound concentrations: 100 nM and 1000 nM (sheet 'Samples'), n = 1.
The test system of assay [4] is CLK4. Details: species or system human, MV4-11 + K-562 + COLO205 + SK-N-BE2 + OVCAR-8. Particulars: read-out: apparent Kd, n = 1.
The subject of assay [5] is FLT4. Details: species or system human, MV4-11 + K-562 + COLO205 + SK-N-BE2 + OVCAR-8. To be noted: read-out: apparent Kd, n = 1.
For assay [6], the system named is GAK. Also noted: species or system human, MV4-11 + K-562 + COLO205 + SK-N-BE2 + OVCAR-8. To be noted: read-out: apparent Kd, compound concentrations: 100 nM and 1000 nM (sheet 'Samples'), n = 1.
The subject of assay [7] is GSK3A. Details: species or system human, MV4-11 + K-562 + COLO205 + SK-N-BE2 + OVCAR-8. To be noted: read-out: apparent Kd, compound concentrations: 100 nM and 1000 nM (sheet 'Samples'), n = 1.
The subject of assay [8] is GSK3B. Details: species or system human, MV4-11 + K-562 + COLO205 + SK-N-BE2 + OVCAR-8. To be noted: read-out: apparent Kd, compound concentrations: 100 nM and 1000 nM (sheet 'Samples'), n = 1.
Assay [9] concerns PAK4. Also noted: species or system human, MV4-11 + K-562 + COLO205 + SK-N-BE2 + OVCAR-8. To be noted: read-out: apparent Kd, n = 1.
Assay [10] concerns PKN1. Details: species or system human, MV4-11 + K-562 + COLO205 + SK-N-BE2 + OVCAR-8. To be noted: read-out: apparent Kd; compound concentrations: 100 nM and 1000 nM (sheet 'Samples'), CATDS: 1.63422390888056E-2; n = 1.
For assay [11], the system named is PKN3. Also noted: species or system human, MV4-11 + K-562 + COLO205 + SK-N-BE2 + OVCAR-8. Particulars: read-out: apparent Kd; compound concentrations: 100 nM and 1000 nM (sheet 'Samples'), CATDS: 1.86767996374981E-2; n = 1.
The subject of assay [12] is PRKAG1. Details: species or system human, MV4-11 + K-562 + COLO205 + SK-N-BE2 + OVCAR-8. Particulars: read-out: apparent Kd; compound concentrations: 100 nM and 1000 nM (sheet 'Samples'), CATDS: 2.2977618233773301E-2; n = 1.
Assay [13] addresses Q6ZSR9 (human, UniProt Q6ZSR9). Also noted: species or system MV4-11 + K-562 + COLO205 + SK-N-BE2 + OVCAR-8. Particulars: read-out: apparent Kd, n = 1.
Assay [14] concerns RET. Also noted: species or system human, MV4-11 + K-562 + COLO205 + SK-N-BE2 + OVCAR-8. To be noted: read-out: apparent Kd, compound concentrations: 100 nM and 1000 nM (sheet 'Samples'), n = 1.
Assay [15] relates to SIK2. Details: species or system human, MV4-11 + K-562 + COLO205 + SK-N-BE2 + OVCAR-8. To be noted: read-out: apparent Kd, n = 1.
The test system of assay [16] is CSNK2A1;CSNK2A3. Details: species or system human, MV4-11 + K-562 + COLO205 + SK-N-BE2 + OVCAR-8. To be noted: read-out: apparent Kd, compound concentrations: 100 nM and 1000 nM (sheet 'Samples'), n = 1.
The subject of assay [17] is CSNK2A2. Details: species or system human, MV4-11 + K-562 + COLO205 + SK-N-BE2 + OVCAR-8. Particulars: read-out: apparent Kd, compound concentrations: 100 nM and 1000 nM (sheet 'Samples'), n = 1.
For assay [18], the system named is MELK. Also noted: species or system human, MV4-11 + K-562 + COLO205 + SK-N-BE2 + OVCAR-8. Particulars: read-out: apparent Kd, n = 1.
Assay [19] concerns NUAK1. Also noted: species or system human, MV4-11 + K-562 + COLO205 + SK-N-BE2 + OVCAR-8. To be noted: read-out: apparent Kd, n = 1.
Setting [20] is: compound concentrations:100 nM and 1000 nM (sheet 'Samples').

Chain of Q6ZSR9 (Q6ZSR9 whole entry, looked up): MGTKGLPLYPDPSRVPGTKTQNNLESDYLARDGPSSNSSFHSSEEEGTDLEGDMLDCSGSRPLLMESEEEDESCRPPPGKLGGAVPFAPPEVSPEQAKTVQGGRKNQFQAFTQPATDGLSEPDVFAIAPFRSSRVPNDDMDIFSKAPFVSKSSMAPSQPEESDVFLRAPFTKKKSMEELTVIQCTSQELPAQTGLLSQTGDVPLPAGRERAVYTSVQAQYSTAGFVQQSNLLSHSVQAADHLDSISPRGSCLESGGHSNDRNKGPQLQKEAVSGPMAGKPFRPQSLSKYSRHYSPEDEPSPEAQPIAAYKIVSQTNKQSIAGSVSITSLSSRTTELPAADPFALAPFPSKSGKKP

For `Cl.Cn1c(=O)c(Cc2ccccc2F)cc2cnc(NC3CCOCC3)nc21` [RO3305377-001], the potency estimated from few doses in assay [1] (compound concentrations: 100 nM and 1000 nM (sheet 'Samples'), CATDS: 2.16510603665701E-2) is 917 nM; in [2] (CATDS: 1.6723713809558501E-2), 1910 nM; in assay [3] (CATDS: 1.9184829290140398E-2), 1250 nM; in [4] (compound concentrations: 100 nM and 1000 nM (sheet 'Samples'), CATDS: 2.3036060895887101E-2) it was 796 nM; in assay [5] (compound concentrations: 100 nM and 1000 nM (sheet 'Samples'), CATDS: 1.78487472229053E-2) it was 1540 nM; in assay [6] (CATDS: 3.35725694953104E-2) it was 389 nM. The potency estimated from few doses is 459 nM in [7] (CATDS: 3.04876999302407E-2); 722 nM in assay [8] (CATDS: 2.4100870065686699E-2); 1170 nM in [9] (compound concentrations: 100 nM and 1000 nM (sheet 'Samples'), CATDS: 1.9668858061390699E-2); 2080 nM in [10]; 1350 nM in [11]; 801 nM in assay [12]. The potency estimated from few doses in assay [13] (compound concentrations: 100 nM and 1000 nM (sheet 'Samples'), CATDS: 2.0313751812051702E-2) was 1070 nM; in assay [14] (CATDS: 2.33186267232918E-2), 775 nM; in assay [15] (compound concentrations: 100 nM and 1000 nM (sheet 'Samples'), CATDS: 2.09056260277059E-2), 998 nM.
Consider `Cn1cc(C=C2C(=O)Nc3cccnc32)c2ccccc21` [GW441756X], for which the potency estimated from few doses in assay [1] (compound concentrations: 100 nM and 1000 nM (sheet 'Samples'), CATDS: 0.22645425815754) was 1250 nM; in assay [2] (CATDS: 0.330795354292378), 609 nM; in assay [13] (compound concentrations: 100 nM and 1000 nM (sheet 'Samples'), CATDS: 0.24113419116187701), 1090 nM.
Consider `NS(=O)(=O)c1ccc(N/N=C2\C(=O)Nc3ccc4ncccc4c32)cc1` [GW305178X], for which the potency estimated from few doses in assay [1] (compound concentrations: 100 nM and 1000 nM (sheet 'Samples'), CATDS: 4.5052292202984998E-2) is 1340 nM; in assay [2] (CATDS: 4.3500032535549099E-2), 1510 nM; in [16] (CATDS: 3.8490357435000497E-2), 2360 nM; in [17] (CATDS: 4.2211322900730999E-2), 1670 nM; in [13] (compound concentrations: 100 nM and 1000 nM (sheet 'Samples'), CATDS: 4.4355829104281E-2), 1410 nM.
As to `O=C1N=C(N[C@H](CO)c2ccccc2)S/C1=C\c1ccc2ncccc2c1` [RO4554339-000], the potency estimated from few doses in assay [1] (compound concentrations: 100 nM and 1000 nM (sheet 'Samples'), CATDS: 0.10816447707824001) was 735 nM; in assay [16] (CATDS: 0.26590884807239001), 111 nM; in assay [17] (CATDS: 0.32699476113935999) it was 80.2 nM; in [13] (compound concentrations: 100 nM and 1000 nM (sheet 'Samples'), CATDS: 9.0735809704368106E-2) it was 1320 nM.
As for `O=C(Nc1n[nH]c2nc(-c3ccccc3O)ccc12)C1CC1` [SB-711880], the potency estimated from few doses in [1] (setting [20]) was 713 nM; in assay [4] (setting [20]), 1230 nM; in assay [5] (setting [20]), 1790 nM; in assay [18] (setting [20]), 2380 nM; in [19] (setting [20]), 1850 nM; in [9] (setting [20]), 357 nM. In addition, the figures for the potency estimated from few doses in [13] (setting [20]) and in assay [15] (setting [20]) were 537 nM and 547 nM, respectively.
`O=C1N=C(NCCc2ccccc2Cl)S/C1=C\c1ccc2ncccc2c1` [RO4498484-000]: the potency estimated from few doses was 1000 nM in assay [1] (compound concentrations: 100 nM and 1000 nM (sheet 'Samples'), CATDS: 7.0672381673146406E-2); 151 nM in [3] (CATDS: 0.163722912511999); 114 nM in [4] (compound concentrations: 100 nM and 1000 nM (sheet 'Samples'), CATDS: 0.193469538942661); 147 nM in [16] (CATDS: 0.166165421111277); 105 nM in assay [17] (CATDS: 0.20425555691522501); 1060 nM in assay [6] (CATDS: 6.92626012786898E-2). The potency estimated from few doses in [13] (compound concentrations: 100 nM and 1000 nM (sheet 'Samples'), CATDS: 7.2207205601376195E-2) is 937 nM.
With `CN[C@H](C#Cc1c(F)ccc2c1/C(=C/c1[nH]ccc1OC)C(=O)N2)CO.Cl` [RO0283049-001], the potency estimated from few doses in assay [1] (compound concentrations: 100 nM and 1000 nM (sheet 'Samples'), CATDS: 2.8240152121160999E-2) was 574 nM; in [2] (CATDS: 7.2716114591836398E-2), 79.8 nM; in assay [16] (CATDS: 2.0504154829503698E-2) it was 1690 nM; in assay [17] (CATDS: 2.5963864867474401E-2), 730 nM; in assay [6] (CATDS: 2.5381960568832601E-2), 781 nM; in [7] (CATDS: 5.21732936396841E-2) it was 145 nM. Besides, the potency estimated from few doses in assay [8] (CATDS: 5.3689374792110299E-2) was 137 nM; in assay [18] (compound concentrations: 100 nM and 1000 nM (sheet 'Samples'), CATDS: 2.5364281194585201E-2), 783 nM; in assay [19] (compound concentrations: 100 nM and 1000 nM (sheet 'Samples'), CATDS: 5.6502774837069003E-2), 125 nM; in [9] (compound concentrations: 100 nM and 1000 nM (sheet 'Samples'), CATDS: 2.6532527955357901E-2), 685 nM; in [13] (compound concentrations: 100 nM and 1000 nM (sheet 'Samples'), CATDS: 2.6998984012354399E-2) it was 651 nM; in assay [14] (CATDS: 3.2863733799292097E-2), 389 nM.
